Source: the supplement of paper PMC8975748
Counter-ions that a name gives are not always drawn.

tested on: Saccharomyces cerevisiae BY4741 SeMeCo community; assay: z-score of subpopulation abundance vs DMSO median, subpopulation auxotrophic for UM; higher = larger share of this subpopulation than in DMSO controls; conditions: 10 µM; 24 h; SM minimal medium; subpopulation (auxotrophy): UM
How it was run: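 Four plasmids, each restoring a single auxotrophy and encoding a distinct fluorescent protein, were carried by a Saccharomyces cerevisiae BY4741 community. After overnight growth to OD600 1.0 and dilution to 0.3, 70 µl per well was grown for 24 h in minimal SM medium on 384-well plates acoustically predosed with library drugs at 10 µM final. Following paraformaldehyde fixation, automated confocal microscopy was used, with single-auxotroph fluorescent strains defining thresholds and autofluorescence correction. Subpopulation abundance was then scored as a z-score against the vehicle-well median.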

Point of comparison: `CC(=O)OCC(COC(C)=O)OC(C)=O` [Triacetin], “z-score of subpopulation abundance” value -0.42. Against it:
- CC(C)Cc1ccc(C(C)C(=O)O)cc1 (stereo unspecified) [Ibuprofen] — lower, -3.84
- Fc1ccc(C(c2ccc(F)cc2)N2CCN(C/C=C/c3ccccc3)CC2)cc1 [Flunarizine 2HCl] — higher, -0.39
- COCCCN1CCC(NC(=O)c2cc(Cl)c(N)c3c2OCC3)CC1 [Prucalopride Succinate] — higher, 1.44
- CCCCOc1ccc(CC(=O)NO)cc1 [Bufexamac] — higher, -0.32
- NCC[C@H](O)C(=O)N[C@@H]1C[C@H](N)[C@@H](O[C@H]2O[C@H](CN)[C@@H](O)[C@H](O)[C@H]2O)[C@H](O)[C@H]1O[C@H]1O[C@H](CO)[C@@H](O)[C@H](N)[C@H]1O [Amikacin disulfate] — higher, 0.57
- O=C(Nc1cc(Cl)cc(Cl)c1O)c1c(O)c(Cl)cc(Cl)c1Cl [Oxyclozanide] — lower, -1.83
- CCC(=O)NS(=O)(=O)c1ccc(-c2c(-c3ccccc3)noc2C)cc1 [Parecoxib Sodium] — higher, 0.8
- CN(CCN1CCC(OC(=O)Nc2ccccc2-c2ccccc2)CC1)C(=O)c1ccc(CN2CCC(C(N)=O)CC2)cc1 [Revefenacin] — higher, 0.92
- Cc1nnc(NS(=O)(=O)c2ccc(N)cc2)s1 [Sulfamethizole] — lower, -0.65
- CC1=CC[C@@](O)(C(C)C)CC1 [Terpinen-4-ol] — higher, 0.26
- CS(=O)(=O)c1ccc([C@@H](O)[C@@H](CF)NC(=O)C(Cl)Cl)cc1 [Florfenicol] — higher, -0.38
- Cn1c([N+](=O)[O-])cnc1COC(N)=O [Ronidazole] — lower, -0.8
- CCN(CC)CCOc1ccc2c(c1)C(=O)c1cc(OCCN(CC)CC)ccc1-2 [Tilorone dihydrochloride] — higher, -0.31
- CN(C)[C@@H](CCOc1cccc2ccccc12)c1ccccc1 [Dapoxetine HCl] — higher, -0.35
- CN(C)CCC=C1c2ccccc2C(C)(C)c2ccccc21 [Melitracen hydrochloride] — higher, -0.21
- COc1cc(Cc2cnc(N)nc2N)cc(OC)c1OC [Trimethoprim] — higher, 0.07
- OCCN1CCN(CCCN2c3ccccc3Sc3ccc(C(F)(F)F)cc32)CC1 [Fluphenazine dihydrochloride] — lower, -1.12
- CC(C)c1c(C(=O)Nc2ccccc2)c(-c2ccccc2)c(-c2ccc(F)cc2)n1CC[C@@H](O)C[C@@H](O)CC(=O)O [Atorvastatin] — higher, 1.48
- COc1ccc(C2CNC(=O)C2)cc1OC1CCCC1 (stereo unspecified) [Rolipram] — higher, -0.35
- NNc1nncc2ccccc12 [Hydralazine HCl] — higher, 0.37
- COCCOC(=O)C1=C(C)NC(C)=C(C(=O)OC(C)C)C1c1cccc([N+](=O)[O-])c1 (stereo unspecified) [Nimodipine] — higher, 0.69
- CCOC(=O)C1=C(C)NC(C)=C(C(=O)OC)C1c1cccc([N+](=O)[O-])c1 (stereo unspecified) [Nitrendipine] — higher, 0.62
- CCCN[C@H]1CCc2nc(N)sc2C1 [Pramipexole dihydrochloride] — higher, 0.32
- Cc1cc(C)nc(NS(=O)(=O)c2ccc(N)cc2)n1 [Sulfamethazine] — lower, -0.43
- CC[C@H](C)C(=O)O[C@H]1C[C@@H](C)C=C2C=C[C@H](C)[C@H](CC[C@@H]3C[C@@H](O)CC(=O)O3)[C@H]21 [Lovastatin] — higher, 1.08
- CN1[C@@H]2CC[C@H]1C[C@@H](OC(c1ccccc1)c1ccccc1)C2 [Benztropine mesylate] — higher, -0.32
- CO/N=C(\C(=O)N[C@@H]1C(=O)N2C(C(=O)O)=C(CSc3nnnn3C)CS[C@H]12)c1csc(N)n1 [Cefmenoxime hydrochloride] — higher, 0.4
- NCC[C@H](O)C(=O)N[C@@H]1C[C@H](N)[C@@H](O[C@H]2O[C@H](CN)[C@@H](O)[C@H](O)[C@H]2O)[C@H](O)[C@H]1O[C@H]1O[C@H](CO)[C@@H](O)[C@H](N)[C@H]1O [Amikacin hydrate] — higher, -0.12
- CO/N=C(\C(=O)N[C@@H]1C(=O)N2C(C(=O)O)=C(CSc3nc(C)c(CC(=O)O)s3)CS[C@H]12)c1csc(N)n1 [Cefodizime Sodium] — higher, 0.34
- COc1ccc2c3c1O[C@H]1C[C@@H](O)C=C[C@@]31CCN(C)C2 [Galanthamine] — higher, 0.1
- CC[C@H](C)C(=O)O[C@H]1CCC=C2C=C[C@H](C)[C@H](CC[C@@H]3C[C@@H](O)CC(=O)O3)[C@H]21 [Mevastatin] — higher, 0.52
- CN1CCN(CCCN2c3ccccc3Sc3ccc(C(F)(F)F)cc32)CC1 [Trifluoperazine 2HCl] — higher, 0.11
- C[C@]12CC[C@@H]3c4ccc(OS(=O)(=O)O)cc4CC[C@H]3[C@@H]1CCC2=O [Estropipate] — higher, 0.16
- O=C(Cn1ccnc1[N+](=O)[O-])NCc1ccccc1 [Benznidazole] — higher, 0.13
- CCN(Cc1ccncc1)C(=O)C(CO)c1ccccc1 (stereo unspecified) [Tropicamide] — higher, 0.23
